PubChem BioAssay (Tox21)
Values joined by “and” are separate entries in the source; they are usually repeats but may differ in a detail not shown here. Equal values may be shown once. Records with an inconclusive call do not appear. A number with no mark means an inactive call. Active and inactive are the calls of the source. Calls follow the shape of the dose curve; as a rule, active = well fitted inhibition curve with a large enough effect in the repeat runs; inconclusive = weak or mixed curves; inactive = no such curve, though single readings can be large or run the other way. Positions of bridges follow the written chain, without caps; N, C: chain ends. Non-standard residues stand in square brackets, D forms with d. Residues, ends and D or L forms follow the SMILES beside them. *: point of attachment. Dab(CH2SO3H) = N[C@@H](CCNCS(=O)(=O)O)C(=O)O; X3 = CC[C@@H](C)CCCCC(=O)*; Dab = NCC[C@H](N)C(=O)O

Assay: qHTS assay to identify small molecule antagonists of the thyroid receptor (TR) signaling pathway (AID 743065); also: nearly all actives have a fitted effect of over 55% in size
Details: GH3.TRE-Luc, T3-stimulated luciferase inhibition, 23.5 h; series mostly up to 70.3 µM; activity, negative = inhibition: at the top concentration
Excerpt: U.S. Tox21 Program National Center for Advancing Translational Sciences [NCATS] NIH Chemical Genomics Center [NCGC] U.S. Environmental Protection Agency [EPA] National Institutes of Environmental Health Sciences [NIEHS] National Toxicology Program [NTP] U.S. Food and Drug Administration [FDA] Tox21 Assay Overview: Thyroid receptor (TR), a nuclear hormone receptor, plays an important role in development, proliferation, differentiation, metabolism, brain function, and cardiovascular system. […] To profile the Tox21 10K compound library in TR signaling, a cell-based GH3-TRE-Luc assay (GH3.TRE-Luc cell line, developed by the laboratory of Dr. Albertinka J. Murk, Wageningen University) was used to measure the inhibition of TR. GH3 (rat pituitary tumor) cells stably expressing a TR activity sensor consisting of two TR response elements and a luciferase reporter gene.
Tox21 Assay Protocol Summary: GH3.TRE-Luc cells were dispensed at 1500 cells/4 uL/well into 1536-well white solid bottom plates using a Multidrop Combi dispenser (Thermo Fisher Scientific Inc., Waltham, MA). After the assay plates were incubated at 37 C for 4 hours, 23 nL of library compound or DMSO controls was transferred to the assay plates by a pintool station (Kalypsys, San Diego, CA), followed by addition of 1 ul of T3 (1 nM, final concentration in the wells) to stimulate TR transactivation. The assay plates were incubated at 37 C for 23.5 h, and then 1 uL of CellTiter-Fluor reagent (Promega, Madision, WI) of measuring cytotoxicity was added to each well using a Bioraptr Flying Reagent Dispenser (FRD) workstation (Beckman Coulter, Indianapolis, IN, USA). The plates were incubated at 37 C and 5% CO2 for additional 30 min, and fluorescence intensity was measured by a ViewLux plate reader (PerkinElmer, Shelton, CT). For measuring luciferase reporter gene activity, 4 uL of ONE-Glo Luciferase Assay reagent (Promega) was added to each well using a Bioraptr FRD (Beckman Coulter), followed by 30 min incubation at room temperature. The luminescence intensity of plates was recorded by a ViewLux plate reader (PerkinElmer, Shelton, CT).
% is scaled to controls: 0 for no effect and ±100 for the full control effect; potency is read from the fitted curve at half-maximal effect.

Row | Compound | Potency | activity, negative = inhibition
1 | COc1cc([C@@H]2c3cc4c(cc3[C@@H](O[C@@H]3O[C@@H]5CO[C@@H](C)O[C@H]5[C@H](O)[C@H]3O)[C@H]3COC(=O)[C@H]23)OCO4)cc(OC)c1O | 9.44 µM (active) and 3.4 µM (active) | –
2 | CCCCCCCCCCCCCC(=O)OCC(COP(=O)([O-])OCC[N+](C)(C)C)OC(=O)CCCCCCCCCCCCC (stereo not given) | – | 1.35%
3 | COc1c(Br)cc(Br)c(C)c1Br | – | 11.5%
4 | CC(C)CCC[C@@H](C)[C@H]1CC[C@H]2[C@@H]3CC[C@@H]4C[C@H](O)CC[C@]4(C)[C@H]3CC[C@]12C | – | 8.34%
5 | CC(=O)NC[C@H]1CN(c2ccc(N3CCOCC3)c(F)c2)C(=O)O1 | – | 1.53%
6 | C=CCc1cc(S(=O)(=O)c2ccc(O)c(CC=C)c2)ccc1O | 24.3 µM (active) | –
7 | CC(=O)N[C@@H](C=O)[C@H](O)[C@H](O)[C@@H](O)CO | inactive | –
8 | Nc1cc(Cl)c(NC2=NCCN2)c(Cl)c1 | – | 8.13%
9 | SC1CCCCC1 | – | 6.73% [at 95 µM]
10 | NC(N)=NCC1COC2(CCCCC2)O1 (stereo not given) | – | -0.596% [at 32.5 µM]
11 | NCCO/C=C/[C@H](N)C(=O)O | – | 7.89%
12 | CN(C)CCOc1ccc(/C(=C(/CCCl)c2ccccc2)c2ccccc2)cc1 | 11.9 µM (active) and 8.09 µM (active) | –
13 | CC(=O)N(C)C | inactive | –
14 | CON=C1C[C@]2(C[C@@H]3C[C@@H](C/C=C(\C)C[C@@H](C)/C=C/C=C4\CO[C@@H]5[C@H](O)C(C)=C[C@@H](C(=O)O3)[C@]45O)O2)O[C@H](/C(C)=C/C(C)C)[C@H]1C | 3.76 µM (active) and 5.31 µM (active) | –
15 | CC(=O)Nc1ccc(OC(C)=O)cc1 | – | 1.84%
16 | Nc1ccc(N)c([N+](=O)[O-])c1 | – | -8.17%
17 | NCC1CCC(C(=O)O)CC1 (stereo not given) | – | 9.71% [at 32.5 µM]
18 | CC(C)c1ncc([N+](=O)[O-])n1C | – | 6.77%
19 | CC(C)C[C@H](NC(=O)[C@@H](COC(C)(C)C)NC(=O)[C@H](Cc1ccc(O)cc1)NC(=O)[C@H](CO)NC(=O)[C@H](Cc1c[nH]c2ccccc12)NC(=O)[C@H](Cc1cnc[nH]1)NC(=O)[C@@H]1CCC(=O)N1)C(=O)N[C@@H](CCCN=C(N)N)C(=O)N1CCC[C@H]1C(=O)NNC(N)=O | inactive | –
20 | c1ccc(-n2cnnn2)cc1 | – | 3.64%

Row | Compound | Potency | activity, negative = inhibition
21 | CC1(C)CCC(NC(=O)[C@@H](N)CCC(=O)O)CC1 | – | 3.65%
22 | CCN(CC)CCOC[C@H]1O[C@@H](O)[C@H](OCCN(CC)CC)[C@@H](O)[C@@H]1O | – | 1.1%
23 | CCC(=O)OC(OP(=O)(CCCCc1ccccc1)CC(=O)N1C[C@H](C2CCCCC2)C[C@H]1C(=O)O)C(C)C (stereo not given in full) | – | 0.0891%
24 | CC1(C)S[C@@H]2[C@H](NC(=O)[C@H](N)c3ccc(O)cc3)C(=O)N2[C@H]1C(=O)O | – | 9.57%
25 | C[N+]1(CCCCC[N+]2(C)CCCC2)CCCC1 | – | 4.74%
26 | CCCCCN=C(N)N/N=C/c1c[nH]c2ccc(OC)cc12 | – | 11.5%
27 | COc1cc2c(c(OC)c1OC)-c1c(cc3c(c1OC)OCO3)C[C@@H](C)[C@](C)(O)C2 | inactive | –
28 | CC[C@@H](C)CCCCC(=O)N[C@@H](CCNCS(=O)(=O)O)C(=O)N[C@H](C(=O)N[C@@H](CCNCS(=O)(=O)O)C(=O)N[C@H]1CCNC(=O)[C@H]([C@@H](C)O)NC(=O)[C@H](CCNCS(=O)(=O)O)NC(=O)[C@H](CCNCS(=O)(=O)O)NC(=O)[C@H](CC(C)C)NC(=O)[C@@H](CC(C)C)NC(=O)[C@H](CCNCS(=O)(=O)O)NC1=O)[C@@H](C)O (X3-[Dab(CH2SO3H)]T[Dab(CH2SO3H)][Dab][Dab(CH2SO3H)][dL]L[Dab(CH2SO3H)][Dab(CH2SO3H)]T; lactam 4-C) | – | -6.29%
29 | CO[C@H]1C[C@@H]2CC[C@@H](C)[C@@](O)(O2)C(=O)C(=O)N2CCCC[C@H]2C(=O)O[C@H]([C@H](C)C[C@@H]2CC[C@@H](O)[C@H](OC)C2)CC(=O)[C@H](C)C=C(C)[C@@H](O)[C@@H](OC)C(=O)[C@H](C)C[C@H](C)/C=C/C=CC=C1C | 15 µM (active) | –
30 | O=P(O)(O)C(O)(Cn1ccnc1)P(=O)(O)O | – | 9.3%
31 | CCc1cn([C@H]2C[C@H](O)[C@@H](CO)O2)c(=O)[nH]c1=O | – | 9.37%
32 | C[N+](C)(C)CCOP(=O)(O)OP(=O)([O-])OC[C@H]1O[C@@H](n2ccc(N)nc2=O)[C@H](O)[C@@H]1O | inactive | –
33 | CO/N=C(\C(=O)N[C@@H]1C(=O)N2C(C(=O)O)=C(COC(C)=O)CS[C@H]12)c1csc(N)n1 (stereo in doubt) | – | 4.19%
34 | CC[C@@]1([C@@H]2O[C@@H]([C@H]3O[C@@](O)(CO)[C@H](C)C[C@@H]3C)C[C@@H]2C)CC[C@H]([C@]2(C)CC[C@]3(C[C@H](O)[C@@H](C)[C@@H]([C@@H](C)[C@@H](OC)[C@H](C)C(=O)O)O3)O2)O1 (stereo in doubt) | 376 nM (active) and 266 nM (active) | –
35 | CC[C@@H](C)[C@H](N)C(=O)O | – | 6.13%
36 | CCC[C@@H]1C[C@@H](C(=O)N[C@@H]([C@H]2O[C@H](SC)[C@H](OP(=O)(O)O)[C@@H](O)[C@H]2O)[C@H](C)Cl)N(C)C1 | inactive | –
37 | CC1=C(/C=C/C(C)=C/C=C/C(C)=C\C(=O)O)C(C)(C)CCC1 | 68.8 µM (active) | –
38 | C[S+](CC[C@H](N)C(=O)O)C[C@H]1O[C@@H](n2cnc3c(N)ncnc32)[C@H](O)[C@@H]1O (stereo not given in full) | inactive | –
39 | COc1ccc(/C=C/C(=O)O)cc1 | – | -2.13%
40 | CC1CCCC(C)N1NC(=O)c1ccc(Cl)c(S(N)(=O)=O)c1 (stereo not given) | – | -0.081% [at 32.5 µM]
